In PubChem BioAssay (NCATS):
Results filed as inconclusive are left out. Where a call stands in place of a potency, no number is given. The source made the active and inactive calls. Calls come from the whole dose curve; as a rule, active = well fitted curve in the direction sought with a large enough effect; inconclusive = small, poorly fitted or top-dose-only effect, or another doubt; inactive = no such curve, though single readings can be large; an effect the other way counts as inactive or inconclusive.

What was measured:
[1] = qHTS to identify inhibitors of the type 1 interferon - major histocompatibility complex class I in skeletal muscle: primary screen against the NCATS Pharmaceutical Collection (AID 1347407);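 note: luminescence of HiBiT knocked into endogenous HLA-B as interferon-induced MHC class I level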
Outline: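 Immortalized human myoblasts (C25cl48) with HiBiT knocked into endogenous HLA-B*08:01 were stimulated with 4.0 ng/ml IFN-beta and treated with compounds ([…] top 46 uM) for 24 hrs at 37 C. HiBiT lytic luminescence read.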

[2] = molecular target: Protein phosphatase 1D (Homo sapiens) (UniProt O15297); test: RapidFire Mass Spectrometry qHTS Assay for Modulators of WT P53-Induced Phosphatase 1 (WIP1) (AID 1347424);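 note: amount of dephosphorylated VEPPL-S-QETFS peptide product formed by WIP1; series mostly up to about 63 µM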
Protein phosphatase 1D (Homo sapiens), sequence (O15297 whole entry, looked up): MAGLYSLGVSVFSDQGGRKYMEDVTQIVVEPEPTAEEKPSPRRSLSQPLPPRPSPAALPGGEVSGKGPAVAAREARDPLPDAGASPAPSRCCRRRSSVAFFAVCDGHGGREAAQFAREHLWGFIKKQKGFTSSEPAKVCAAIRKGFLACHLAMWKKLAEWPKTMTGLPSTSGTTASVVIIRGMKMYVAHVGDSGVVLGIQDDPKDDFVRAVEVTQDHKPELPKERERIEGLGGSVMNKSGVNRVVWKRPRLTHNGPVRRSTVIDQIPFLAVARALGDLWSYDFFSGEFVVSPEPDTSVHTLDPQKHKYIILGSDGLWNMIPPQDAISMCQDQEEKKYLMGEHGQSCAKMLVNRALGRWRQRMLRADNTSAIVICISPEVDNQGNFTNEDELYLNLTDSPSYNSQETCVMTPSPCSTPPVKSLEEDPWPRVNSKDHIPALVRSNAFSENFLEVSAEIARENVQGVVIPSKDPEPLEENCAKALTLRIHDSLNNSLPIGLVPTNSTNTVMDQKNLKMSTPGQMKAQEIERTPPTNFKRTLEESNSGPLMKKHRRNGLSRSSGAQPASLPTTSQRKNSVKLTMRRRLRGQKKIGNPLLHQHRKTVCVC
Outline: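 10 nM WIP1 preincubated with compounds 1 hr at room temperature in pH 7.5 Tris buffer with 30 mM MgCl2, 1 mM TCEP; 2 uM VEPPL-pS-QETFS phosphopeptide for 5 min, formic acid quench; dephosphorylated product quantified by RapidFire MS against labelled standard.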

[3] = molecular target: Protein phosphatase 1D (Homo sapiens) (UniProt O15297); test: Rhodamine-PBP qHTS Assay for Modulators of WT P53-Induced Phosphatase 1 (WIP1) (AID 1347425)
Outline: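 Steps: enzyme with Rh-PBP sensor and compounds, room-temperature incubation of 1 hr, baseline read, addition of VEPPL-pS-QETFS (10 uM final), kinetic fluorescence reads at 525/598 nm. Activity equals final minus baseline signal.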

[4] = Primary qHTS for inhibitors of La Crosse Virus (LACV) - induced cell death in SH-SY5Y cells (AID 1508616);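 note: top concentration of the series differs between compounds; higher means more rescue of cells from virus-induced death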
Outline: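 Readout was luminescence from ATPLite 1step added after a 6-day LACV infection (0.01 MOI) of SH-SY5Y cells that had received pin-transferred compound 24 hr after seeding.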

[5] = molecular target: Calcium and integrin-binding protein 1 (Homo sapiens) (UniProt Q99828); test: Confirmatory qHTS for Identification of Calcium Integrin Binding Protein 1 (CIB1) Competitor (AID 1508617); note: nearly all actives have a fitted effect of over 65% in size
Calcium and integrin-binding protein 1 (Homo sapiens), sequence (Q99828 whole entry, looked up): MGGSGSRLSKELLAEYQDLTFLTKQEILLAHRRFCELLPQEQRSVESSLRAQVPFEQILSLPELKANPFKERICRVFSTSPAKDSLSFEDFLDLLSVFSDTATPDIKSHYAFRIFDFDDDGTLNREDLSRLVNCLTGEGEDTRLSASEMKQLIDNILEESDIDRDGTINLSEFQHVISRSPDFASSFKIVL
Outline: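 Binding competition between test compounds and fluorescent alphaIIb peptide for 1 uM CIB1-GST is monitored by FP at 480/540 nm. Final compound range is up to 114 uM; unlabeled peptide serves as reference competitor.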

[6] = Validation qHTS assay for inhibitors of Activation Induced Cytidine Deaminase (AID): UDG Counterscreen signal (AID 1347427)
Outline: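 Counterscreen read of UDG activity (2 U/mL, 4/3x) in the FRET deamination format with AID (1 uM, 4/3x), DJC20/DJC23 substrates (250 nM, 4x), 4 h at room temperature. NaOH stop, fluorescence at 560 ex/665 em.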

[7] = molecular target: Single-stranded DNA cytosine deaminase (Homo sapiens) (UniProt Q9GZX7); test: Validation qHTS assay for inhibitors of Activation Induced Cytidine Deaminase (AID): AID signal (AID 1347429)
Single-stranded DNA cytosine deaminase (Homo sapiens), sequence (Q9GZX7 whole entry, looked up): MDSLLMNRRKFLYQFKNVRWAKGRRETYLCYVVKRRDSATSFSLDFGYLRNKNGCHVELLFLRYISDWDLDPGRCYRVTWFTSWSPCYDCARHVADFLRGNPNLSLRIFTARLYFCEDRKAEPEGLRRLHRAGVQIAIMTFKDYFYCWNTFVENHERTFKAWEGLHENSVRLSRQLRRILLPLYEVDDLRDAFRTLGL
Outline: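 In this coupled qHTS, AID deaminates a FRET-labelled ssDNA substrate in the presence of UDG over 4 hr at room temperature. Compounds span up to 114 uM final.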

[8] = qHTS to identify inhibitors of the type 1 interferon - major histocompatibility complex class I in skeletal muscle: primary screen against the NCATS Mechanism Interrogation Plate v5.0 (MIPE) Libary (AID 1347411); note: nearly all actives have a fitted effect of over 65% in size; note: potency is the fitted concentration of half-maximal effect
Outline: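 Cells were genome-edited human myoblasts carrying a HiBit tag on endogenous HLA-B. They were treated with IFN-beta (4.0 ng/ml) and titrated compounds (top 46 uM) for 24 hrs before lytic HiBiT detection.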

[9] = qHTS for inhibitors of adenylyl cyclases using a fission yeast platform: a pilot screen against the NCATS LOPAC library (AID 1347410)
Outline: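 S. pombe CHP2027 (AC9-GNAS-PDE4D2) carrying PKA-repressed fbp1-GFP, incubated 18 h at 30C in EMM with LOPAC compounds at up to 57 uM. GFP gain-of-signal read by laser scanning cytometry; DMSO negative control.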

SMILES: COc1nc(N)nc2c1ncn2[C@@H]1O[C@H](CO)[C@@H](O)[C@@H]1O
- Potency [1]: inactive
- outcome [2]: inactive
- outcome [3]: inactive
- Potency [4]: inactive

SMILES: N=C(N)c1ccc(OCCCCCOc2ccc(C(=N)N)cc2)cc1
- outcome [2]: inactive
- outcome [3]: inactive

SMILES: CCCCc1oc2ccc(NS(C)(=O)=O)cc2c1C(=O)c1ccc(OCCCN(CCCC)CCCC)cc1
- outcome [2]: inactive
- outcome [3]: inactive
- Potency [4]: inactive

SMILES: O=C(O)c1cccnc1
- outcome [2]: inactive
- outcome [3]: inactive

SMILES: CN1CCN(c2c(F)cc3c(=O)c(C(=O)O)cn(CCF)c3c2F)CC1
- outcome [2]: inactive
- outcome [3]: inactive

SMILES: O=C(O)CCn1c2c(c3ccccc31)C[C@H](NS(=O)(=O)c1ccc(F)cc1)CC2
- outcome [2]: inactive
- outcome [3]: inactive

SMILES: CO[C@@]12[C@H](COC(N)=O)C3=C(C(=O)C(C)=C(N)C3=O)N1C[C@@H]1N[C@@H]12
- outcome [2]: inactive
- outcome [3]: inactive
- Potency [4]: inactive
- outcome [5]: inactive

SMILES: NC1(c2ccc(-c3nc4ccn5c(=O)[nH]nc5c4cc3-c3ccccc3)cc2)CCC1
- outcome [2]: inactive
- outcome [3]: inactive

SMILES: CCn1cc(C(=O)O)c(=O)c2cc(F)c(N3CCN(C)CC3)cc21
- outcome [2]: inactive
- outcome [3]: inactive
- Potency [4]: inactive

SMILES: CC(=O)[C@H]1CC[C@H]2[C@@H]3CCC4=CC(=O)CC[C@]4(C)[C@H]3CC[C@]12C
- outcome [6]: inactive
- outcome [7]: inactive

SMILES: CCc1c2c(nc3ccc(OC(=O)N4CCC(N5CCCCC5)CC4)cc13)-c1cc3c(c(=O)n1C2)COC(=O)[C@]3(O)CC
- outcome [2]: inactive
- outcome [3]: inactive

SMILES: CCC(=O)O[C@]1(C(=O)SCF)[C@H](C)C[C@H]2[C@@H]3C[C@H](F)C4=CC(=O)C=C[C@]4(C)[C@@]3(F)[C@@H](O)C[C@@]21C
- Potency [8]: inactive
- outcome [2]: inactive
- outcome [3]: inactive
- Potency [4]: inactive

SMILES: Cc1c(-c2ccc(O)cc2)n(Cc2ccc(OCCN3CCCCCC3)cc2)c2ccc(O)cc12
- outcome [2]: inactive
- outcome [3]: inactive

SMILES: Cc1ccc(S(=O)(=O)N[C@@H](Cc2ccccc2)C(=O)CCl)cc1
- outcome [9]: inactive
- outcome [6]: inactive
- outcome [7]: inactive

SMILES: COc1cc(NCc2ccc3nc(N)nc(N)c3c2C)cc(OC)c1OC
- Potency [8]: 26.2 µM (active)
- outcome [2]: inactive
- outcome [3]: inactive
- Potency [4]: inactive

SMILES: NC(=O)N1c2ccccc2CC(=O)c2ccccc21
- Potency [1]: inactive
- outcome [2]: inactive
- Potency [4]: inactive

SMILES: CCOC(=O)[C@H](CCc1ccccc1)N[C@H]1CCc2ccccc2N(CC(=O)O)C1=O
- Potency [8]: inactive
- outcome [2]: inactive
- outcome [3]: inactive

SMILES: COc1cc2ncnc(Nc3cccc(Cl)c3)c2cc1OC
- outcome [9]: inactive
- Potency [8]: 29.4 µM (active)
- outcome [6]: inactive
- outcome [7]: inactive

SMILES: CC(=O)Oc1ccccc1C(=O)Nc1ncc([N+](=O)[O-])s1
- Potency [1]: inactive
- Potency [4]: inactive

SMILES: Cc1ncc([N+](=O)[O-])n1CCO
- outcome [2]: inactive
- outcome [3]: inactive
- Potency [4]: inactive

SMILES: CNCC[C@H](Oc1cccc2ccccc12)c1cccs1
- outcome [2]: inactive
- outcome [3]: inactive

SMILES: Clc1ccccc1CN1CCc2sccc2C1
- outcome [2]: inactive
- outcome [3]: inactive

SMILES: Cc1cccc(Nc2ccncc2S(=O)(=O)NC(=O)NC(C)C)c1
- outcome [2]: inactive
- outcome [3]: inactive
- Potency [4]: inactive

SMILES: O=C(O)c1cn(C2CC2)c2cc(N3CCNCC3)c(F)cc2c1=O
- outcome [2]: inactive
- outcome [3]: inactive
- Potency [4]: inactive

SMILES: C[C@@H]1CN(c2c(F)c(N)c3c(=O)c(C(=O)O)cn(C4CC4)c3c2F)C[C@H](C)N1
- Potency [1]: inactive
- outcome [2]: inactive
- outcome [3]: inactive
- Potency [4]: inactive

SMILES: COC(=O)Nc1nc2ccc(C(=O)c3ccccc3)cc2[nH]1
- outcome [2]: inactive
- outcome [3]: inactive

SMILES: O=S(=O)(c1cccc2cnccc12)N1CCCNCC1
- Potency [8]: inactive
- outcome [2]: inactive
- outcome [3]: inactive
- Potency [4]: inactive
